Hits are enriched below; roughly 4.1% of the tested compounds scored in any of these assays.
ssDAF12 agonist = S. stercoralis DAF-12 nuclear receptor activators, primary screen, cell-based, luminescence, HEK293, GRIP1 co-expression, lit1-tk-luc; Nuclear hormone receptor DAF-12 (Strongyloides stercoralis); HEK293 ssDAF-12/GRIP1 lit1-tk-luc reporter; % of 3 µM dafachronic acid response; activation, % at 6.8 µM; 370,000 compounds, 1% hits;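 active = activation above the mean over all tested compounds plus 3 SD, cut at about 0.9% in these data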;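 also: 0% = DMSO-only wells and 100% = 3 µM delta7-dafachronic acid wells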
DAX1 inh-1 = DAX1 (NR0B1) inhibitors on StAR promoter, primary screen, cell-based, luminescence, SF-1 (NR5A1), full-length DAX-1 | HEK293T StAR-luciferase reporter, SF-1/DAX-1 repression relief | inhibition, % at 6.8 µM | 370,000 compounds, 1.1% hits;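 active = inhibition above the mean over all tested compounds plus 3 SD, cut at about 3.6% in these data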;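 also: 0% = DAX-1 cells with DMSO and 100% = cells lacking DAX-1 with DMSO; higher inhibition means more luminescence from relief of DAX-1 repression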
hcDAF-12 act = H. contortus DAF-12 nuclear receptor activators, primary screen, cell-based, luminescence, HEK293, lit1-tk-luc reporter. HEK293 hcDAF-12 lit1-tk-luc reporter; 0% DMSO, 100% Δ7-dafachronic acid. activation, % at 6.8 µM. 370,000 compounds, 1.4% hits;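 active = activation above the mean of all tested compounds plus 3 SD, cut at about 5.5% in these data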;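 also: 100% = response to 3 µM Δ7-dafachronic acid high control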
DAX1 inh-2 = DAX1 (NR0B1) inhibitors, primary screen, cell-based, HEK293, Gal4-DAX1, luciferase luminescence | inhibition, % at 6.75 µM | AID 504766, 2011 | HEK293 Gal4-DAX1 luciferase reporter | 340,000 compounds, 0.99% hits;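 active = inhibition above the mean over all tested compounds plus 3 SD, cut at about 4.2% in these data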;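 also: 0% = DAX1-transfected cells with DMSO and 100% = empty-vector control cells with DMSO; inhibition shows as a rise in luminescence from relieved DAX1 repression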
Target sequence (P51843 207-470 limits assumed): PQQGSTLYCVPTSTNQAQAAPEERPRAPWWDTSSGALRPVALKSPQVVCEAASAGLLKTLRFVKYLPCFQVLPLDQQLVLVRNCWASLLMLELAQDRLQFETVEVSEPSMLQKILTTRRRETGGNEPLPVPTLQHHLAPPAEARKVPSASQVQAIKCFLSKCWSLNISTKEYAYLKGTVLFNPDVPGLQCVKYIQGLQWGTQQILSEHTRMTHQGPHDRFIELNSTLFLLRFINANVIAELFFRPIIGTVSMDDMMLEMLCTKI
hgDAF-12 ag = H. glycines DAF-12 receptor agonists, primary screen, cell-based, luminescence, HEK293, GAL4 fusion, UAS-luciferase; HEK293 GAL4-hgDAF12 UAS-luciferase reporter, agonist luminescence; normalized to butyrate control; activation, % at 6.8 µM; 370,000 compounds, 1.8% hits; AID 687014, 2013;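 active = activation above a cutoff set at the mean of all screened compounds plus 3 SD, cut at about 10% in these data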;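 also: 0% = DMSO wells and 100% = sodium butyrate wells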
DAX1 inh confirm = DAX1 (NR0B1) inhibitors relieving SF-1 repression, confirmation, cell-based, luminescence, HEK293T, full-length DAX-1, SF-1 activated StAR promoter; shares compounds with DAX1 inh-1; HEK293T StAR-promoter luciferase reporter, SF-1/DAX-1 repression; AID 652134, 2013; 2,400 compounds, 87% hits; inhibition, % at 6.8 µM;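 active = inhibition above the average of every tested compound plus 3 SD, cut at about 3.8% in these data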;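 also: 0% = DAX-1 cells with DMSO and 100% = no DAX-1 control cells with DMSO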
Target sequence (P51843 whole entry, looked up): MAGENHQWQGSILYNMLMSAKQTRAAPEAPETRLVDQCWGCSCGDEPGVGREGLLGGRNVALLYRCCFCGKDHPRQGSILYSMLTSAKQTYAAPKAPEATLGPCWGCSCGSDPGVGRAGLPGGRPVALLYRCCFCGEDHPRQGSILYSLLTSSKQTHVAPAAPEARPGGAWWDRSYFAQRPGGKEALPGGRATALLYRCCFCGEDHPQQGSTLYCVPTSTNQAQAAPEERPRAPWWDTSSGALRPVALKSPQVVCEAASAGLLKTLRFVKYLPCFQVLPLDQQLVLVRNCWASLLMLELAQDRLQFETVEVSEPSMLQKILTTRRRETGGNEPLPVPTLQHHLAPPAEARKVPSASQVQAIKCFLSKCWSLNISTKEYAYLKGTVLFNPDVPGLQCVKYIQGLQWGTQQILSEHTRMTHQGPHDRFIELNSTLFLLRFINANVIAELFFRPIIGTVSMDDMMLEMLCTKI
SF1 mutant ctr = StAR reporter signal changes without DAX1, counter-screen for DAX1 inhibitor project, cell-based, luminescence, AF-2 mutant SF-1, transactivation. AID 652136, 2013. HEK293 StAR-luciferase, SF-1 AF2 mutant. inhibition, % at 6.8 µM. 2,400 compounds, 78% hits. shares compounds with DAX1 inh-1;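 active = inhibition above the mean of all tested compounds plus 3 SD, cut at about 3% in these data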;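 also: 0% = DAX-1 transfected cells with DMSO and 100% = cells without DAX-1 with DMSO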
LXR ag = LXR agonists, Gal4 luciferase reporter, confirmation, counter-screen for hcDAF-12 agonist project, cell-based, luminescence, HEK293, H. contortus campaign; shares compounds with hcDAF-12 act; HEK293 Gal4-LXR tk-luc reporter, 24 h; normalized: DMSO 0%, positive control 100%; activation, % at 6.8 µM; 3,400 tested, under 10 active; AID 743027, 2013;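 active = mean percent activation of the reporter above a cutoff set as the average over tested compounds plus their standard deviation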
hcDAF12 ag = H. contortus DAF-12 receptor agonists, confirmation, cell-based, luminescence, HEK293, lit1-tk-luc, triplicate. shares compounds with hcDAF-12 act. activation, % at 6.8 µM. 3,400 compounds, 61% hits. HEK293 hcDAF-12 lit1-tk-luc reporter; % of Δ7-dafachronic acid response;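 active = mean activation across triplicate tests above the threshold derived from the earlier primary screen, cut at about 5.5% in these data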;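 also: 0% = DMSO only wells and 100% = 3 µM Δ7-dafachronic acid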
hgDAF12 ag = H. glycines DAF-12 receptor agonists, confirmation, cell-based, luminescence, HEK293, GAL4-LBD fusion; HEK293 GAL4-hgDAF12 luciferase reporter, agonist mode; percent of butyrate response; AID 743050, 2013; 3,300 compounds, 80% hits; activation, % at 6.8 µM; shares compounds with hgDAF-12 ag;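 active = mean activation over triplicate wells above the hit cutoff derived from the earlier primary screen, cut at about 11% in these data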;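 also: 0% = DMSO low control and 100% = 2 mM sodium butyrate high control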
LXRb DAF12 ctr = LXR agonists, Gal4 luciferase reporter, confirmation, counter-screen for hgDAF-12 agonist project, cell-based, luminescence, HEK293, H. glycines campaign; AID 743051, 2013; shares compounds with hgDAF-12 ag; activation, % at 6.8 µM; 3,300 tested, under 10 active; 24 h;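 active = mean activation of the triplicate above a set limit carried over from the primary screen, none filed active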
* = called active by the depositor.

Results for COc1cccc(-c2noc(-c3ccc4c(c3)OCO4)n2)c1 ?
ssDAF12 agonist: 1.8*; DAX1 inh-1: 6.1*; hcDAF-12 act: 5; DAX1 inh-2: 4.3*; hgDAF-12 ag: 17*; DAX1 inh confirm: 13*; SF1 mutant ctr: 4.0*; hgDAF12 ag: 17*; LXRb DAF12 ctr: 1

How did Cc1ccc(S(=O)(=O)N(C)CC(=O)N2CCCCCCC2)cc1 do in these assays?
ssDAF12 agonist: -1; DAX1 inh-1: -1; hcDAF-12 act: 0; DAX1 inh-2: -2; hgDAF-12 ag: 0

Results for CCOC(=O)c1ccc(N/C=C/C(=O)c2ccco2)cc1 ?
ssDAF12 agonist: 0; DAX1 inh-1: 4.7*; hcDAF-12 act: 3; DAX1 inh-2: 2; hgDAF-12 ag: 15*; DAX1 inh confirm: 12*; SF1 mutant ctr: 7.1*; hgDAF12 ag: 17*; LXRb DAF12 ctr: 1

What do the screens show for `O=C(Nc1cnc2ccccc2c1)c1ccncc1`?
ssDAF12 agonist: -1; DAX1 inh-1: 5.5*; hcDAF-12 act: 5; DAX1 inh-2: 1; hgDAF-12 ag: 14*; DAX1 inh confirm: 11*; SF1 mutant ctr: 7.5*; hgDAF12 ag: 14*; LXRb DAF12 ctr: 1

What do the screens show for `Cc1cc(C)nc(Nc2nc3ccccc3o2)n1`?
ssDAF12 agonist: -1; DAX1 inh-1: 1; hcDAF-12 act: 1; DAX1 inh-2: 3; hgDAF-12 ag: 5

What do the screens show for `c1ccc(-c2noc(-c3ccc4c(c3)OCO4)n2)cc1`?
ssDAF12 agonist: 1.2*; DAX1 inh-1: 5.0*; hcDAF-12 act: 6.3*; DAX1 inh-2: 4; hgDAF-12 ag: 22*; DAX1 inh confirm: 18*; SF1 mutant ctr: 7.7*; hgDAF12 ag: 19*; LXRb DAF12 ctr: 1

Results for CCc1ccc(OCC(=O)NC(=S)Nc2ccc(F)cc2)c(Br)c1 ?
ssDAF12 agonist: -1; DAX1 inh-1: 0; hcDAF-12 act: 2; DAX1 inh-2: 2; hgDAF-12 ag: 3

What do the screens show for `O=C(NNC(=O)c1cnccn1)c1ccc(Cl)c(Cl)c1`?
ssDAF12 agonist: -1; DAX1 inh-1: -2; hcDAF-12 act: -2; DAX1 inh-2: 1; hgDAF-12 ag: -1

How did Cc1csc(NC(=O)c2oc3ccccc3c2C)n1 do in these assays?
ssDAF12 agonist: 2.1*; DAX1 inh-1: 14*; hcDAF-12 act: 18*; DAX1 inh-2: 2; hgDAF-12 ag: 19*; DAX1 inh confirm: 13*; SF1 mutant ctr: 8.0*; LXR ag: 2; hcDAF12 ag: 18*; hgDAF12 ag: 17*; LXRb DAF12 ctr: 1

How did O=C(/C=C/c1cccs1)Nc1ccc(N2CCOCC2)c(S(=O)(=O)Nc2ccccc2Cl)c1 do in these assays?
ssDAF12 agonist: -3; DAX1 inh-1: -1; hcDAF-12 act: -4; DAX1 inh-2: -3; hgDAF-12 ag: -1

What do the screens show for `C[C@H]1CN([C@@H](C)CO)C(=O)CCCn2cc(nn2)CO[C@@H]1CN(C)S(=O)(=O)c1ccc(F)cc1`?
ssDAF12 agonist: -1; DAX1 inh-1: 0; hcDAF-12 act: 0; hgDAF-12 ag: 4

What do the screens show for `CCOc1ccc(NC(=O)CSc2cn[nH]n2)cc1`?
ssDAF12 agonist: -1; DAX1 inh-1: 1; hcDAF-12 act: -1; DAX1 inh-2: 0; hgDAF-12 ag: -4

What do the screens show for `COc1ccc2c(c1)CCC/C2=N\NC(=O)c1ccoc1C`?
ssDAF12 agonist: 1.2*; DAX1 inh-1: 4.6*; hcDAF-12 act: 7.6*; DAX1 inh-2: 3; hgDAF-12 ag: 25*; DAX1 inh confirm: 5.0*; SF1 mutant ctr: 1; LXR ag: 0; hcDAF12 ag: 0; hgDAF12 ag: 5; LXRb DAF12 ctr: 0

Results for O=C(Nc1ccc2c(c1)OCO2)c1cnc(Cl)c(Cl)c1 ?
ssDAF12 agonist: 1.8*; DAX1 inh-1: 5.6*; hcDAF-12 act: 6.3*; DAX1 inh-2: 3; hgDAF-12 ag: 21*; DAX1 inh confirm: 8.1*; SF1 mutant ctr: 6.5*; hgDAF12 ag: 16*; LXRb DAF12 ctr: 1

What do the screens show for `CCN(CC)S(=O)(=O)c1ccc(NC(=O)CCNC(=O)c2ccccc2)cc1`?
ssDAF12 agonist: 0; DAX1 inh-1: 0; hcDAF-12 act: 4; DAX1 inh-2: 0; hgDAF-12 ag: -1

What do the screens show for `Cc1ccc(NC(=S)c2nc3ccccc3[nH]2)c(C)c1`?
ssDAF12 agonist: 1.6*; DAX1 inh-1: 5.1*; hcDAF-12 act: 6.8*; DAX1 inh-2: 1; hgDAF-12 ag: 24*; DAX1 inh confirm: 17*; SF1 mutant ctr: 8.1*; LXR ag: 2; hcDAF12 ag: 13*; hgDAF12 ag: 19*; LXRb DAF12 ctr: 1

What do the screens show for `O=C(Nc1nc2c(F)cccc2s1)c1ccco1`?
ssDAF12 agonist: 1; DAX1 inh-1: 4.8*; hcDAF-12 act: 5.6*; DAX1 inh-2: 0; hgDAF-12 ag: 16*; DAX1 inh confirm: 6.8*; SF1 mutant ctr: 6.7*; hgDAF12 ag: 17*; LXRb DAF12 ctr: 1

From PubChem
